# Source: PubChem (National Center for Advancing Translational Sciences (NCATS))
# SW480 rereplic: A quantitative high throughput screen for small molecules that induce DNA re-replication in SW480 colon adenocarcinoma cells. 1.8% of 340,000 active. Potency, µM (titrated, usually from 46.1 µM), inactives show top-dose re-replication activation, actives largely listed as activators. SW480 DNA re-replication, Hoechst DNA content imaging, 48 h. AID 624297, 2012; further: potency means the concentration at half of the fitted maximal effect; % of control where 0% means no effect; nearly all actives have a fitted effect of over 55% in size
#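 Per well, 250 cells were exposed to pinned compound for 48 hr. Nuclear DNA was visualised with Hoechst (40 min, 37 C) and total object intensity recorded by fluorescence scanning.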
# MCF10A rerep: A quantitative high throughput screen for small molecules that induce DNA re-replication in MCF 10a normal breast cells; MCF 10A DNA re-replication, Hoechst nuclear intensity, 48 h; Potency, µM (top dose mostly 46.1 µM), for inactives: at the top dose activity, positive = re-replication, most hits filed as activators; 2.9% of 350,000 active; further: potency means the concentration at half of the fitted maximal effect; % of control where 0% means no effect; nearly all actives have a fitted effect of over 50% in size
# VP16 counter: VP16 counterscreen qHTS for inhibitors of ROR gamma transcriptional activity | Drosophila S2 Gal4-VP16 UAS-luciferase, luminescence, 20 h | Potency, µM (series often up to 53.6 µM), for the others: at the highest dose activity, negative = inhibition, hits mostly inhibitors | 3.5% of 310,000 active | AID 2546, 2010;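 further: Gal4-VP16 expression switched on by copper sulfate through the metallothionein promoter; potency means the concentration at half of the fitted maximal effect; on the % scale 0 is the no-effect control and ±100 the full control effect; nearly all actives have a fitted effect of over 50% in size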
# IL1B secr inh: qHTS for Inhibitors of Inflammasome Signaling: IL-1-beta AlphaLISA Primary Screen | THP-1 LPS/ATP IL-1B secretion, AlphaLISA, 16 h; hits give low values | activity change, % at 57.5 µM | 4.7% of 360,000 active | AID 743279, 2014; in the data active means activity change below about -50%; inconclusive means mostly about -30% to -49%; further: on the % scale 0 is the no-effect control and ±100 the full control effect
#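 Secreted IL-1B measured by AlphaLISA bead assay after 16 h compound exposure of THP-1 cells; compounds (final up to 57.5 uM) added 1 h before LPS (250 ng/mL) and ATP (1.25 mM) stimulation; lower signal means less secretion.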
# RORg inh: qHTS for inhibitors of ROR gamma transcriptional activity. Potency, µM (doses to about 53.6 µM), for inactives: at the highest dose activity change, negative = inhibition, hits mostly inhibitors. Nuclear receptor ROR-gamma (Mus musculus), P51450. Drosophila S2 Gal4-RORgamma UAS-luciferase reporter, 20 h. 5.4% of 310,000 active; further: potency means the concentration at half of the fitted maximal effect; on the % scale 0 is the no-effect control and ±100 the full control effect; nearly all actives have a fitted effect of over 60% in size
# Target sequence (P51450 whole entry, looked up, the tested form may be a part): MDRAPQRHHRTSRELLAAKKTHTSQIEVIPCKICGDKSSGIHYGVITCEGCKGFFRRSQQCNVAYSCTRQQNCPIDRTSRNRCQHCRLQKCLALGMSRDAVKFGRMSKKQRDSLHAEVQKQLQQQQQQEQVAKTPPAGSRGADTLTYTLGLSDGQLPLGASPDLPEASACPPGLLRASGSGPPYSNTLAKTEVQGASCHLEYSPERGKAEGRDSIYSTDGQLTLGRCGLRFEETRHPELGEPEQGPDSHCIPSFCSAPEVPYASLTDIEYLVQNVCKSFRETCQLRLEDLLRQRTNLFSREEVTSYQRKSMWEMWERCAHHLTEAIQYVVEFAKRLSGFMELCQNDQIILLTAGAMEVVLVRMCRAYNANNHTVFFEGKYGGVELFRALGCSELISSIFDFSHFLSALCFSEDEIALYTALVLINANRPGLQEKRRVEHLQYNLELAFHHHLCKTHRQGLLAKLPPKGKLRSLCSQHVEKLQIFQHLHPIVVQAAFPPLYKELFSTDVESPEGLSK
#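 Luciferase reporter read in Schneider cells carrying Gal4-RORγ (mouse) and UAS-Photinus luciferase; cells given compound 1 h before 700 uM copper sulfate induction, then incubated 20 h at ambient temperature.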
# An asterisk follows results filed as active; ? = inconclusive; / = no result shown; [ ] = another dose, or the depositor's remark. Hits are enriched below; roughly 11% of the tested compounds scored in any of these assays. Unless noted, the call rests on the fitted dose curve; in most records, active means well fitted curve in the direction sought with a large enough effect; inconclusive means small, poorly fitted or top-dose-only effect, or another doubt; inactive means no such curve, though single readings can be large; an effect the other way counts as inactive or inconclusive.
SMILES,SW480 rereplic,MCF10A rerep,VP16 counter,IL1B secr inh,RORg inh
CN(Cc1ccccc1)c1nc(CN2CCOCC2)nc2scc(-c3ccccc3)c12,6%,?,?,-14,10µM*
NCCN1CCN(CC(=O)N2c3ccccc3C(=O)Nc3cccnc32)CC1,-3%,4%,/,/,/
Cc1cc(C)c(S(=O)(=O)NCc2ccncc2)c(C)c1,-7%,0%,8.9µM*,14,?
O=C(CN(c1ccc(Br)cc1)S(=O)(=O)c1ccc(Cl)c([N+](=O)[O-])c1)NCCc1ccccc1,-7%,?,1%,-13,14%
S=C1NC=NC2N=CNC12 (configuration not stated),?,17%,8%,/,4%
CN1CCC(N(C)C(=O)c2ccc(Cl)c(S(=O)(=O)N3CCOCC3)c2)CC1,-2%,3%,/,-3,/
CC(=O)OC1C(OC(C)=O)C2C(C)CC3OC(=O)C(C)C3CC2(C)C1OC(C)=O (configuration not stated),/,/,/,12,/
c1ccc(CNc2nc(-c3ccc4c(c3)OCO4)nc3ccccc23)cc1,/,/,-7%,/,7%
COCCNC(=O)C1(C)CCCN(C(=O)c2cccc(OC(F)(F)F)c2)C1 (configuration not stated),/,/,/,-3,/
NC(=S)NC(=O)/C=C/c1ccccc1,?,5%,?,-96*,7.9µM*
Nc1nc(Nc2cccc(F)c2)nc2ccccc12,0%,3%,-3%,-111*,22%
O=C(NC1=NCCS1)c1cc(-c2cccc(Br)c2)nc2ccccc12,19%,?,?,?,7.1µM*
CN(C)S(=O)(=O)c1cccc(NC(=S)N/N=C/c2cccc(O)c2)c1,-1%,5%,?,26,8.9µM*
COc1ccc2nc(NC(=O)c3ccccc3O)sc2c1,?,21µM*,?,-2,7.1µM*
OC(CNCc1ccccc1)c1ccccc1 (configuration not stated),-11%,-5%,-6%,9,-14%
CCn1c(CNC(=O)c2ccccc2Br)nnc1SCC(=O)NC1=NCCS1,-4%,-2%,2%,4,-3%
COc1ccccc1-n1c(-c2cc(-c3ccc(F)cc3)n[nH]2)n[nH]c1=S,2%,-39%,-3%,21,7.9µM*
O=[N+]([O-])c1ccc(C2=NN(CCO)C(=Nc3ccc(OC(F)(F)F)cc3)SC2)cc1,?,7%,-9%,-63*,?
COc1cccc(/C=N/Nc2ncnc3c2ncn3Cc2ccccc2)c1O,?,?,?,-52*,?
COc1ccc(NC(=O)C(NC(=O)c2ccccc2)C(C)C)cc1 (configuration not stated),0%,6%,3%,-3,-23%
Nc1ncc(Br)cc1S(=O)(=O)NCCC(=O)Nc1cccc(Cl)c1,3%,?,-5%,-61*,33%
O=C(NC1=NCCS1)c1ccc(Cl)c(Cl)c1,3%,1%,?,20,11µM*
CCC1NC(=S)NC(C)=C1C(=O)c1ccccc1 (configuration not stated),-11%,-1%,-21%,-14,10µM*
COc1c(Cl)cnn(-c2ccc(Cl)c(Cl)c2)c1=O,?,23µM*,0%,-98*,6%
COc1ccc(CCN2CC(C(=O)OCC(=O)N(C)CC(=O)Nc3ccccc3Cl)CC2=O)cc1OC (configuration not stated),4%,0%,/,0,/
SMILES,SW480 rereplic,MCF10A rerep,VP16 counter,IL1B secr inh,RORg inh
COCCNC(=O)C1(C)CCCN(Cc2sc(C)nc2C)C1 (configuration not stated),/,/,/,7,/
O=C(O)c1oc2ccccc2c1CSc1ccc(Cl)cc1,2%,?,7%,7,-20%
O=C(c1ccccc1F)N1CCc2ccccc21,-1%,4%,16%,-23,-17%
C=CCC[C@@H](Cc1ccc(F)cc1)C(=O)OC[C@@H](Cc1c[nH]c2ccccc12)NC(=O)[C@H](CC=C)CC(=O)N(CCO)Cc1ccccc1,?,23µM*,/,?,/
CC(N)c1csc(Nc2nccc(C(F)(F)F)n2)n1 (configuration not stated),/,/,/,4,/
Cc1ccc(Sc2c(C#N)c(-c3ccccc3)nn2C)cc1,?,6.5µM*,-1%,23,18%
CN(Cc1ccccc1)C(=O)c1ccc(NC(=O)Cc2ccc(NC(=O)C3CCN(C(=O)CCc4ccccc4)CC3)cc2)cc1,?,15µM*,/,23,/
COc1ccc(F)c(CN2CCC(N3CCC(C(=O)N4CCOCC4)CC3)CC2)c1,-3%,1%,-6%,13,4%
O=C(NC(=S)NC(CO)c1ccccc1)c1ccc(F)cc1 (configuration not stated),-6%,-13%,-2%,?,?
CC(/C=C/c1ccccc1F)=N\NC(=O)c1cccc(F)c1,?,?,5µM*,-4,0.89µM*
COc1ccc(-c2nc(NC(=O)c3ccccc3)sc2-c2ccc([N+](=O)[O-])cc2)cc1,12%,13µM*,6%,3,-18%
COC(=O)c1[nH]c2ccc(Br)cc2c1NC(=O)CN1CCN(C2CCCCC2)CC1,?,?,?,-100*,-85%
C[C@]12c3[nH]c4ccccc4c3CCN1C(=O)C(CC(=O)NCc1cccc(C(F)(F)F)c1)C[C@@H]2C(=O)N1CCOCC1 (some centres not stated),6%,?,/,?,/
N#Cc1c(-c2ccccc2)c(C#N)c2nc3ccccc3n2c1N,25%,10%,?,-3,7%
Cc1cccc(C(=O)OCC(=O)NCc2cccs2)c1,-8%,13%,4%,26,2%
CCc1nc2ccc(C(=O)Nc3cccc(NS(C)(=O)=O)c3)cn2c1N(CC)Cc1cccc(Br)c1,/,/,/,-70*,/
CC(C)=CCC/C(C)=C/CNC(=O)C[C@H]1C[C@H](C(=O)N(C(C)C)C(C)C)[C@@]2(C)c3[nH]c4cc(CCC(=O)N(C)C)ccc4c3CCN2C1=O,4%,?,/,-67*,/
Cc1ccccc1-c1nnc(-c2ccccc2)o1,1%,12%,-8%,21,29%
COc1ccc(C(=O)COC(=O)CCN=C2NS(=O)(=O)c3ccccc32)c(OC)c1,-3%,-3%,/,3,/
O=C(N/N=C/c1ccc[nH]1)c1ccccc1O,?,-32%,5.6µM*,-1,1.3µM*
O=C(Cn1nc(-c2ccccc2)c2ccccc2c1=O)Nc1cccc(O)c1,-1%,1%,-3%,-52*,15%
CC(C)CCOc1ccc(/C=N/N2C(=O)CSC2=S)cc1,14%,?,?,-9,4.5µM*
CCSc1nc(N)nc2c1ncn2C1OC(CO)C(O)C1O (configuration not stated),-10%,-4%,/,41,/
